Here are results for 38 molecules from PubChem BioAssay AID651710 (Broad Institute, 2012).

One may read the inhibition as the drop in the measured response relative to a control, in per cent.

The structures appear in SMILES notation. Where “and” joins values, the source holds several entries; their conditions need not be identical. Equal values may be shown once. The campaign covered roughly 360,000 compounds. About 1,600 (0.44%) were called active.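 The calls were made as follows: active = every replicate showing at least 50% inhibition; inconclusive = mean inhibition at least 50% but not in every replicate; inactive = the rest.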 The full list was thinned out, with actives kept by preference. More than one record can exist for a structure, and the calls need not agree.

The target in the experiment is DNA repair protein RAD52 homolog (Homo sapiens) (UniProt P43351). Briefly: blockers of RAD52 strand annealing activity – biochemical, FRET, single point, set 2, primary screen (AID 651710). The settings on record: recombinant RAD52 DNA annealing, FRET fluorescence; at 18.7 µM; stronger effect = higher value.
Chain of DNA repair protein RAD52 homolog (Homo sapiens) (P43351 whole entry, looked up): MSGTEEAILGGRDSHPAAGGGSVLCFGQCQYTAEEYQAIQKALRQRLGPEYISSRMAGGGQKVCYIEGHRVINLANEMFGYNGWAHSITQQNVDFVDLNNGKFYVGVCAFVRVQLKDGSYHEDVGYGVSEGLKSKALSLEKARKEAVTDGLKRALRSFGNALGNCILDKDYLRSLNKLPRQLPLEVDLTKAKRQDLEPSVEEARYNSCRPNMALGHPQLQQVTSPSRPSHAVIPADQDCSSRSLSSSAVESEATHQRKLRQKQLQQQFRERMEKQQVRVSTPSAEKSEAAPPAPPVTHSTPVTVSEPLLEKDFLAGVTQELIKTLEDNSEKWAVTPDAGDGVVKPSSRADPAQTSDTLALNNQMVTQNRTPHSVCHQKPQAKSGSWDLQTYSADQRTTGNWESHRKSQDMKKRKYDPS
For `O=C(C1CCCC1)N1[C@H](CO)[C@H]2c3ccccc3N(S(=O)(=O)c3ccccc3)C[C@H]21`, the inhibition is -8.44% (inactive). The same measure for `COc1cccc(C(=O)Nc2ccc3c(c2)C(=O)N(C)C[C@@H](OC)[C@H](C)CN(C(=O)C2CCOCC2)[C@H](C)CO3)c1`: -0.027% (inactive).

As for `COc1cccc(S(=O)(=O)Nc2ccc3c(c2)[C@@H]2C[C@@H](CC(=O)NCc4ccc(Cl)cc4)O[C@H](CO)[C@@H]2O3)c1`, the inhibition is 10.3% (inactive). As to `Cc1ccccc1S(=O)(=O)NCC[C@@H]1CC[C@@H](NS(=O)(=O)c2ccccc2C)[C@@H](CO)O1`, the inhibition is -0.528% (inactive). As for `CC(C)NC(=O)N(C)C[C@H]1OCCCC[C@@H](C)Oc2ccc(NC(=O)C3CCCCC3)cc2C(=O)N([C@H](C)CO)C[C@H]1C`, the inhibition is -14% (inactive). For `Cc1cccc(C)c1OCCN1CCOCC1`, the inhibition was -1.02% (inactive). On to `CSc1ccccc1NC(=O)COC(=O)CCCOc1ccc(C)cc1`, for which the inhibition is -13.4% (inactive). For the molecule `COC(=O)Cc1nnn2c1[C@H](C)[C@@H](OC)c1cc(Br)ccc1-2`, the inhibition is -4.62% (inactive). As to `CC1=NNC(=O)C1CCC(=O)N/N=C\c1ccc(Cl)c(Cl)c1` (stereo not drawn), the inhibition is -0.875% (inactive). Take `N#Cc1cccc(-c2ccc(C3[C@H]4CNC[C@@H]3N4S(=O)(=O)c3ccc(-c4ccccc4)cc3)cc2)c1` (stereo partly drawn): the inhibition was 73.9% (active) and 22.4% (inactive). Consider `CCCNC(=O)N1[C@@H]2CNC[C@H]1C2c1ccc(-c2ccccc2)cc1` (stereo partly drawn), for which the inhibition is -12.3% (inactive) and 2.3% (inactive).

On to `CN1C(=O)CN2CCc3ccccc3C2c2cc(Cl)ccc21` (stereo not drawn), for which the inhibition was -6.27% (inactive).

For `CC(=O)c1cccc(-c2cnc3c(NC=O)cc(-c4ccccc4Oc4ccccc4)cn23)c1`, the inhibition is -29.2% (inactive). For `COc1ccc(S(=O)(=O)Nc2ccc3c(c2)C(=O)N([C@H](C)CO)C[C@@H](C)[C@H](CN(C)Cc2ccccc2)O3)cc1`, the inhibition was 12.7% (inactive). Take `Cc1ccccc1-c1ccc(C2[C@@H]3CN(C(=O)C4CCCCC4)C[C@H]2N3)cc1` (stereo partly drawn): the inhibition is 54.8% (active) and 0.102% (inactive).

In the case of `O=C(Nc1ccccc1)N[C@H]1CC[C@H](CCNC(=O)c2ccccc2F)O[C@H]1CO`, the inhibition was -10.3% (inactive). With `COc1ccccc1C#Cc1cnc2c(c1)C(=O)N([C@@H](C)CO)C[C@@H](C)[C@@H](CN(C)C(=O)CN(C)C)O2`, the inhibition is 51.1% (active). As for `C[C@H]1CN([C@@H](C)CO)S(=O)(=O)c2ccc(-c3ccccc3)cc2O[C@H]1CN(C)C(=O)CC1CC1`, the inhibition was 5.01% (inactive). As for `CCCC#Cc1ccc([C@H]2[C@@H](CO)N3CCCCN(C(=O)c4ccc5c(c4)OCO5)C[C@@H]23)cc1`, the inhibition was -42.9% (inactive).

On to `C[C@H]1CN([C@@H](C)CO)C(=O)c2cccc(NC(=O)C3CCOCC3)c2O[C@@H]1CN(C)C(=O)Nc1cccc2ccccc12`, for which the inhibition was 6.23% (inactive). As to `O=C1c2ccccc2-c2ncnc3c(N4CCOCC4)cc(N4CCOCC4)c1c23`, the inhibition is 3.29% (inactive). As to `COc1ccc(-n2nnnc2SCC(=O)c2ccc(OC)c(OC)c2)cc1`, the inhibition is -22.4% (inactive). Consider `OC[C@H]1[C@H](c2ccc(-c3cccnc3)cc2)[C@H]2CN(Cc3ccccn3)CCCCN21`, for which the inhibition was -13.2% (inactive). The same measure for `CNC(=O)c1cccc2nc3ccccc3nc12`: 2.55% (inactive). The same measure for `O=C(/C=C/c1cn(-c2ccccc2)nc1-c1ccc2c(c1)OCCO2)NCCCN1CCOCC1`: 50.5% (active); for `CCCc1cn(CC[C@H]2CC[C@@H](NC(=O)C3CCOCC3)[C@@H](CO)O2)nn1`: -2.7% (inactive). The same measure for `O=C(C[C@H]1CC[C@H]2[C@@H](COC[C@H](O)CN2Cc2nccs2)O1)NCc1ccc(Oc2ccccc2)cc1`: 9.32% (inactive). For `O=C(C[C@@H]1C[C@@H]2c3cc(NC(=O)Nc4ccccc4F)ccc3O[C@@H]2[C@H](CO)O1)NCCc1ccccc1`, the inhibition is 2.98% (inactive).

Take `COc1cccc(NC(=O)Nc2ccc3c(c2)OC[C@@H](C)NC[C@@H](C)[C@H](OC)CN(C)C3=O)c1`: the inhibition was 84.4% (active). Consider `COc1ccc(-c2nn(-c3ccccc3)cc2/C=C\C(=O)N2CCOCC2)cc1[N+](=O)[O-]`, for which the inhibition was -18.6% (inactive). Take `COc1cccc(-c2cnc3c(c2)C(=O)N([C@@H](C)CO)C[C@@H](C)[C@H](CN(C)C(=O)CN(C)C)O3)c1`: the inhibition is 18.6% (inactive).

As for `NC(N)=Nc1nc(-c2ccccc2)c2cc(Cl)ccc2n1`, the inhibition was 84.7% (active). In the case of `Cc1c(CCO)sc[n+]1CC(=O)OC12CC3CC(CC(C3)C1)C2`, the inhibition was 9.07% (inactive). Take `COc1ccc(NC(=O)N(C)C[C@@H]2Oc3c(NS(=O)(=O)c4ccc(OC)cc4)cccc3C(=O)N([C@H](C)CO)C[C@@H]2C)cc1`: the inhibition was -3.75% (inactive). The same measure for `C[C@@H]1CN([C@@H](C)CO)C(=O)c2cc(NC(=O)Nc3ccc4c(c3)OCO4)ccc2O[C@@H](C)CCCCO[C@@H]1CN(C)Cc1ccccc1`: -6.98% (inactive); for `C[C@@H]1CCCCO[C@H](CN(C)S(=O)(=O)c2cccs2)[C@H](C)CN([C@@H](C)CO)C(=O)c2cc(NS(=O)(=O)c3cccs3)ccc2O1`: -2.6% (inactive); for `Cc1cc(C)c2nc3nc(C)cc(C)c3c(N)c2c1`: 91% (active). Turning to `C[C@@H]1CN([C@@H](C)CO)C(=O)CCCn2nncc2CO[C@H]1CN(C)C(=O)Nc1ccc(C(F)(F)F)cc1`, the inhibition is -10.9% (inactive) and -1.52% (inactive).
